According to PubChem BioAssay:
Where “and” joins values, the source holds several entries; their conditions need not be identical. Equal entries are not always repeated. Results filed as inconclusive are left out. For part of these data: Potency and affinity values are given separately. More than one record can exist for a structure, and the calls need not agree. Calls of active or inactive are those of the source. Unless noted, how the calls were made is not given here.

Legend:
[1] = antimalarial activity against Dd2 strain (AID 2302;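 active means growth inhibition above 50% at the single 2 µM test dose, taken to imply half-maximal potency below 2 µM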;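 further: 0% = DMSO untreated growth and 100% = chloroquine plus artemisinin killed control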); conditions: P. falciparum Dd2 in RBCs, LDH growth readout, 72 h; at 2 µM; stronger effect = higher value
[2] = human hepatoma cell viability loss – ATP luminescence, cytotoxicity control for P. falciparum antimalarial project, primary screen (AID 2303;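 active means inhibition above 50%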;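 further: 0% = DMSO wells and 100% = digitonin-killed cells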); conditions: HepG2 viability, 24-48 h, at 10 µM, stronger effect = higher value
[3] = target: L-lactate dehydrogenase (Plasmodium falciparum (isolate CDC / Honduras)) (UniProt Q27743); test: PfLDH activity inhibition – cell lysate, 3D7 strain, counter-screen for P. falciparum growth inhibition project (AID 2304);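 further: 0% = vehicle and 100% = reference inhibitor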; conditions: P. falciparum 3D7 crude extract, LDH APAD/NBT absorbance; at 2 µM; stronger effect = higher value
[4] = inhibition of 3D7 malaria parasite growth – strain 3D7 (AID 2306);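 further: 0% = DMSO wells and 100% = chloroquine plus artemisinin control wells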; conditions: P. falciparum 3D7 erythrocytic growth, LDH absorbance, 72 h; at 2 µM; stronger effect = higher value
[5] = P. berghei load reduction in hepatocytes – cell-based, HepG2, luciferase luminescence, HepG2 viability, primary screen (AID 624349; in the data active means parasite load remaining mostly below about 12%, no sharp cut-off; inactive means mostly above about 10%;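 further: 100% = mean of DMSO negative control wells on the same plate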); conditions: P. berghei liver stage in HepG2, luciferase luminescence, concentration not given here; parasite load remaining: stronger effect = lower value; viability: measured here: HepG2 viability without parasites
[6] = target: Calcium-dependent protein kinase 1 (Plasmodium falciparum (isolate 3D7)) (UniProt P62344); test: PfCDPK1 kinase inhibitors, biochemical, TCAMS library (AID 1159585; cut-off not given, nearly all actives have IC50 up to about 0.98 µM;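 further: inhibitors leave more ATP so luminescence rises with inhibition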); conditions: recombinant PfCDPK1, Kinase-Glo ATP depletion luminescence
[7] = target: Plasmodium falciparum protein kinase 6 (PK6, PF3D7_1337100) (UniProt Q8IDW1); test: PfPK6 kinase inhibitors, biochemical, TCAMS library (AID 1159586); conditions: recombinant PfPK6, Kinase-Glo ATP depletion luminescence
[8] = target: Protein kinase 7 (PK7), Plasmodium falciparum 3D7 (PF3D7_0213400) (UniProt Q7YTF7); test: inhibition of Plasmodium PK7 catalytic activity – biochemical, TCAMS antimalarial set, Kinase-Glo luminescence (AID 1159587); conditions: recombinant PfPK7, Kinase-Glo ATP depletion luminescence
[9] = target: Calcium-dependent protein kinase 4 (Plasmodium falciparum (isolate 3D7)) (UniProt Q8IBS5); test: PfCDPK4 kinase inhibitors, biochemical, TCAMS library (AID 1159588; cut-off not given, nearly all actives have IC50 up to about 0.91 µM); conditions: recombinant PfCDPK4, Kinase-Glo ATP depletion luminescence
[10] = system: Aerobactin synthetase IucA (Klebsiella pneumoniae); test: inhibition of K. pneumoniae IucA enzyme – biochemical, Tocris library, absorbance (AID 1345561); conditions: purified IucA enzyme assay, absorbance (OD) read-out; stronger effect = lower value;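 tested at 8 µM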;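 further: 100% = enzyme without compound and 0% = no enzyme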
[11] = viability loss in pontine glioma line – cell-based, SU-DIPG-XVII, MIPE5.0, CellTiter-Glo, qHTS, dose response (AID 1347060; cut-off not given, nearly all actives have AC50 up to about 26 µM;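 on AC50: cells exposed to compound for 48 hours before viability readout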); conditions: CellTiter-Glo ATP luminescence
[12] = viability loss in pontine glioma line – cell-based, SU-DIPG-XIII, MIPE4.0, CellTiter-Glo, qHTS, dose response (AID 1347061; cut-off not given, nearly all actives have AC50 up to about 37 µM;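 further: cells exposed to compound for 48 hours before readout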); conditions: CellTiter-Glo ATP luminescence
[13] = viability loss in pontine glioma line – cell-based, JHH-DIPG-1, MIPE4.0, CellTiter-Glo, qHTS, dose response (AID 1347062; cut-off not given, nearly all actives have AC50 up to about 27 µM;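 on AC50: cells exposed to compound for two days before readout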); conditions: JHH-DIPG-1 viability, CellTiter-Glo ATP luminescence
[14] = viability loss in pontine glioma line – cell-based, SU-DIPG-IV, MIPE4.0, CellTiter-Glo, qHTS, dose response (AID 1347063; cut-off not given, nearly all actives have AC50 up to about 30 µM;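 further: compound exposure lasted 48 hours before the viability readout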); conditions: CellTiter-Glo ATP luminescence
[15] = viability loss in pontine glioma line – cell-based, SU-DIPG-XIII, MIPE5.0, CellTiter-Glo, qHTS, dose response (AID 1347064; cut-off not given, nearly all actives have AC50 up to about 23 µM;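 on AC50: cells exposed to compound for 48 hours before the viability read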); conditions: CellTiter-Glo ATP luminescence
[16] = viability loss in pontine glioma line – cell-based, SU-DIPG-XXV, MIPE5.0, CellTiter-Glo, qHTS, dose response (AID 1347065; cut-off not given, nearly all actives have AC50 up to about 26 µM;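 further: cells exposed to compound for 48 hours before ATP readout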); conditions: CellTiter-Glo ATP luminescence
[17] = growth inhibition of DIPG cells – cell-based, MIPE4.0 library, CellTiter-Glo luminescence, qHTS (AID 1347066; cut-off not given, nearly all actives have AC50 up to about 30 µM;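 further: cells exposed to compound for 48 hours before readout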); conditions: SU-DIPG-VI viability, CellTiter-Glo ATP luminescence
[18] = JHH-DIPG-1 glioma cell viability, MIPE5.0 library, CellTiter-Glo luminescence, qHTS (AID 1347067; cut-off not given, nearly all actives have AC50 up to about 26 µM;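 further: cells exposed to compound for 48 hours before readout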); conditions: JHH-DIPG-1 glioma viability, CellTiter-Glo ATP luminescence
[19] = growth inhibition of DIPG cells – cell-based, MIPE5.0 library, qHTS (AID 1347068; cut-off not given, nearly all actives have IC50 up to about 30 µM;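 on IC50: cells exposed to compound for 48 hours before viability readout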); conditions: SU-DIPG-XXV viability
[20] = viability loss with induced miR-34 in A549 – imaging, A549 dox-inducible miR-34, nuclei and caspase counts, primary screen (AID 1347080;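 active means compounds whose cell count with miR-34 switched on is under 0.7 times the count with it off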); conditions: A549 miR-34 inducible, Hoechst nuclei count, 48 h
[21] = MELAS cybrid and Rieske KO viability enhancers – cell-based, MELAS cybrids, Rieske KO mouse fibroblasts, CellTiter-Glo, primary screen (AID 1508586;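 active means mean z-score across replicates of 1.96 or higher in either the MELAS or the Rieske mutant cell line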;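 further: z relative to plate mean and SD of compound and empty wells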); conditions: low glucose
[22] = galactose survival enhancers in mitochondrial complex I cybrids – cell-based, galactose medium, ATP luminescence, primary screen (AID 1645843;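 active means z-score of at least 1.8 in each of two replicates, scored against plate mean and spread of sample wells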;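 further: positive z means more ATP and so rescue of galactose-driven cybrid death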); conditions: complex I mutant cybrid cells, 72 h, stronger effect = higher value
[23] = target: NAD(+) hydrolase SARM1 (Homo sapiens) (UniProt Q6SZW1); test: blocking NAD cleavage by SARM1 SAM-TIR – cell lysate, NAD-Glo luminescence (AID 1508614;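 active means compound whose remaining NAD level is above about 45 nM, limit read from the data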); conditions: SAM-TIR HEK293T lysate NADase, at 1 µM, stronger effect = higher value
[24] = target: Mitogen-activated protein kinase 7 (Homo sapiens) (UniProt Q13164); test: Gal4-ERK5 driven luciferase induction – cell-based, HTS, primary screen (AID 1508626;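 active means luciferase signal above three times the same-plate solvent-only control wells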;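 further: luciferase driven by Gal4-ERK5 fusion binding five Gal4 sites before minimal TATA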); conditions: HeLa Gal4-ERK5 transactivation, 18 h, at 5 µM, stronger effect = higher value
[25] = stronger effect = lower value, cell number ratio, induced over uninduced
[26] = measured here: relative caspase fold change +Dox/-Dox
[27] = measured here: total cells with miR-34 induction, stronger effect = lower value
[28] = measured here: total cells without miR-34 induction
[29] = MELAS cybrid survival, CellTiter-Glo 48 h, stronger effect = higher value
[30] = Rieske KO mouse fibroblast survival, CellTiter-Glo 72 h

Calcium-dependent protein kinase 4 (Plasmodium falciparum (isolate 3D7)), sequence (Q8IBS5 whole entry, looked up): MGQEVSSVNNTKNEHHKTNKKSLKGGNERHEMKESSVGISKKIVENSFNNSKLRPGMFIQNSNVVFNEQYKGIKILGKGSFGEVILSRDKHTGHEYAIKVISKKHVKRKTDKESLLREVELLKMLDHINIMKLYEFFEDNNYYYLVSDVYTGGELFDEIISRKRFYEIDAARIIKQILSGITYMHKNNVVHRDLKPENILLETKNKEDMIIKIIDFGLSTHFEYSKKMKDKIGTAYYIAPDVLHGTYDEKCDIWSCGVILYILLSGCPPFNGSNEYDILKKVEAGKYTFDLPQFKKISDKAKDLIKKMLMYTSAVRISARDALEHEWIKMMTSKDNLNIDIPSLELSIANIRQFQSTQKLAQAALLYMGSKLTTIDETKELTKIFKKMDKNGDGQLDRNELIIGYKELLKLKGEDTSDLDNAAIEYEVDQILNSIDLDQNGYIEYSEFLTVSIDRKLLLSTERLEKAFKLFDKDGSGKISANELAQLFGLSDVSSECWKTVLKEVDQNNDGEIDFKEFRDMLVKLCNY
Protein kinase 7 (PK7), Plasmodium falciparum 3D7 (PF3D7_0213400), sequence (Q7YTF7 1-343): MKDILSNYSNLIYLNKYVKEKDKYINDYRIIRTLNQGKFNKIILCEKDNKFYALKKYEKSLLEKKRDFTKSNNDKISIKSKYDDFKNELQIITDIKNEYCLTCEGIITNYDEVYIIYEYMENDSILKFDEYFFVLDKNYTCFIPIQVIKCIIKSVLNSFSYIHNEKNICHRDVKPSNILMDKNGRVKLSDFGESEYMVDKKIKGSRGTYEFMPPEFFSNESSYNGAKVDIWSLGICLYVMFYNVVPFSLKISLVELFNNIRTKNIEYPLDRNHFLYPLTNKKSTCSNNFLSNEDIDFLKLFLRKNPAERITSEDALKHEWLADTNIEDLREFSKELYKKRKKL
L-lactate dehydrogenase (Plasmodium falciparum (isolate CDC / Honduras)), sequence (Q27743 whole entry, looked up): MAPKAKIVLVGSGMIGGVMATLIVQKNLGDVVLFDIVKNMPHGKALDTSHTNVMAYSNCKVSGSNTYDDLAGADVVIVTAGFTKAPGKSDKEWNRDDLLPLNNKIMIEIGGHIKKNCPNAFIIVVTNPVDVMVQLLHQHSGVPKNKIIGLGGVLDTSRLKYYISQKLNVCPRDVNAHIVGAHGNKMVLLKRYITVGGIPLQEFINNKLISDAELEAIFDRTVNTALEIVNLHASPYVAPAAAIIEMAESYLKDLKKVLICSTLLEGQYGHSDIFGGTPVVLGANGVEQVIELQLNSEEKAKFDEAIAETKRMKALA
Calcium-dependent protein kinase 1 (Plasmodium falciparum (isolate 3D7)), sequence (P62344 whole entry, looked up): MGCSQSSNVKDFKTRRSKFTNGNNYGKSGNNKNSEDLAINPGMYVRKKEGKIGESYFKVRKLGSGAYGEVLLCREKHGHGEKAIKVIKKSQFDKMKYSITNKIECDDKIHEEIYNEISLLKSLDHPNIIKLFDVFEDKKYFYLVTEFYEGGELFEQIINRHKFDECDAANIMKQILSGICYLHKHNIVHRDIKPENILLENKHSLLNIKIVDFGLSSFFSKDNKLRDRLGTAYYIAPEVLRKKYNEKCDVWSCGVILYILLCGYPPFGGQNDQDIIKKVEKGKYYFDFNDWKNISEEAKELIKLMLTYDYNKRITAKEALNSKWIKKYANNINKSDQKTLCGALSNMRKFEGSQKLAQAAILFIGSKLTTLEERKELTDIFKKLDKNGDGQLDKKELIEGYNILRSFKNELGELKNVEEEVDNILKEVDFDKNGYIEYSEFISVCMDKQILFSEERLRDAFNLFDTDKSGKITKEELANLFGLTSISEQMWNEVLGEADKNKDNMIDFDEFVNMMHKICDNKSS
Plasmodium falciparum protein kinase 6 (PK6, PF3D7_1337100), sequence (Q8IDW1 1-305): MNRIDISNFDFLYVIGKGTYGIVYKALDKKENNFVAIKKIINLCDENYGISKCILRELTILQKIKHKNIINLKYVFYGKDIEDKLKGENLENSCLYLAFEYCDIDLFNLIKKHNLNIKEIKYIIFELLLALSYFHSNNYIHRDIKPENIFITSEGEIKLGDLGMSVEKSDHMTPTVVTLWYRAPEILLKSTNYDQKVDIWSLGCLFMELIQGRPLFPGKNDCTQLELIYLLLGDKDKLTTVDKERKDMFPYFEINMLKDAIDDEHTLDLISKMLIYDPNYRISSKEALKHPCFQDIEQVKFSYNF
Mitogen-activated protein kinase 7 (Homo sapiens), sequence (Q13164 whole entry, looked up, the tested form may be a part): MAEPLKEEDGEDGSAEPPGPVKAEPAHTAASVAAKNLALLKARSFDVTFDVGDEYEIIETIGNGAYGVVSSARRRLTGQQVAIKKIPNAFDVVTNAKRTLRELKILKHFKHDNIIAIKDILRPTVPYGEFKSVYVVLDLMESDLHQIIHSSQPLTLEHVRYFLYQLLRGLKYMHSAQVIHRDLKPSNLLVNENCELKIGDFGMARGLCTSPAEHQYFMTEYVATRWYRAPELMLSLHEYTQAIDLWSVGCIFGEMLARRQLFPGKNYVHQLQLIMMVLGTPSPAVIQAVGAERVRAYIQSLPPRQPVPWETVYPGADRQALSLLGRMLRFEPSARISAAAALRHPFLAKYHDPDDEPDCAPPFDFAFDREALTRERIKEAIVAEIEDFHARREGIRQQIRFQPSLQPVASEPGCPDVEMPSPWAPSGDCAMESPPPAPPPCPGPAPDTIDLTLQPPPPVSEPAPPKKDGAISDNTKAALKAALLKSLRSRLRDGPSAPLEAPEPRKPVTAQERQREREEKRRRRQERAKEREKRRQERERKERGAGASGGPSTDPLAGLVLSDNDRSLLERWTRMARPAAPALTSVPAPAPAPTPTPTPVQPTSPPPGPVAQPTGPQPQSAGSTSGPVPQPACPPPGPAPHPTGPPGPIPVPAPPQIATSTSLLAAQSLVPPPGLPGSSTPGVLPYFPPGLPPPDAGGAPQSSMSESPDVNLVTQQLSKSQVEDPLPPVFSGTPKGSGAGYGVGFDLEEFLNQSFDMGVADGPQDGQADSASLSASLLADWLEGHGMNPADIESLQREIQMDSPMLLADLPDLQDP
NAD(+) hydrolase SARM1 (Homo sapiens), sequence (Q6SZW1 whole entry, looked up, the tested form may be a part): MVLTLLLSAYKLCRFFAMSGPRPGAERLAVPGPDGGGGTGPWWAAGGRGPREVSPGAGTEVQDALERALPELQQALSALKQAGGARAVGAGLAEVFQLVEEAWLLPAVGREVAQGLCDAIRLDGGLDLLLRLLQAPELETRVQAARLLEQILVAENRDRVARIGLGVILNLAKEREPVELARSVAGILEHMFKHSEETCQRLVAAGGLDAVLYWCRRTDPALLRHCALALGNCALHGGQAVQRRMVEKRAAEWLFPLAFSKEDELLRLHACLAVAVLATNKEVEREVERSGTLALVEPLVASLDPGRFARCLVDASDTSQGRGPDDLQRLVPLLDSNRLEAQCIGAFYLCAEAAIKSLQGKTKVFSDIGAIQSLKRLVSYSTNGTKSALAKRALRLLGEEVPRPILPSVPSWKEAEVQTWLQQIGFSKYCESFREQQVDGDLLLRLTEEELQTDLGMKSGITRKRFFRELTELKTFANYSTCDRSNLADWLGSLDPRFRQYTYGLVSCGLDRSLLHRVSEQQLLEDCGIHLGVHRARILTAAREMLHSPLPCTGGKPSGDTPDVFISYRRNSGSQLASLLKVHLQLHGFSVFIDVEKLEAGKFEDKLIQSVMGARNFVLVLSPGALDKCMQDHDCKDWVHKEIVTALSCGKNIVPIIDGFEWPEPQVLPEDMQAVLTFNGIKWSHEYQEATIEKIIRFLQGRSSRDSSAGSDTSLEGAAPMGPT

Structure (SMILES): O=C(Nc1cc(C(F)(F)F)cc(C(F)(F)F)c1)c1cc(Cl)ccc1O
- growth inhibition [1]: 98% (active)
- inhibition [2]: 84% (active)
- inhibition [3]: 2% (inactive)
- growth inhibition [4]: 90% (active)
- parasite load remaining [5]: 0.02% (inactive)
- viability [5]: 51.5%
- outcome [6]: inactive
- outcome [7]: inactive
- outcome [8]: inactive
- outcome [9]: inactive
- remaining activity [10]: 120% (inactive)
- AC50 [11]: 1320 nM (active)
- AC50 [12]: 590 nM (active)
- AC50 [13]: 1870 nM (active)
- AC50 [14]: 1480 nM (active)
- AC50 [15]: 1860 nM (active)
- AC50 [16]: 1320 nM (active)
- AC50 [17]: 209 nM (active)
- AC50 [18]: 1480 nM (active)
- IC50 [19]: 2630 nM (active)
- fold change [20, 25]: 0.989 (inactive) and 1.06 (inactive)
- fold change [20, 26]: 0.581 and 1.23
- cell count [20, 27]: 1480 and 1100
- cell count [20, 28]: 1500 and 1040
- z-score [21, 29]: 0.314 (inactive)
- z-score [21, 30]: -0.453
- z-score [22]: -0.7 (inactive)

Structure (SMILES): CN(C)CCCSc1ccccc1NC(=O)C=Cc1ccccc1
- growth inhibition [1]: -3% (inactive)
- inhibition [2]: -4% (inactive)
- inhibition [3]: -5% (inactive)
- growth inhibition [4]: 85% (active)
- outcome [6]: inactive
- outcome [7]: inactive
- outcome [8]: inactive
- outcome [9]: inactive
- fold change [20, 25]: 0.957 (inactive)
- fold change [20, 26]: 1.81
- cell count [20, 27]: 8880
- cell count [20, 28]: 9280
- z-score [22]: -0.13 (inactive)

Structure (SMILES): COc1ccc(NC(=O)N2CCN(CCCCCNC(=O)/C=C/c3ccc(C(F)(F)F)cc3)CC2)cc1Cl
- growth inhibition [1]: -5% (inactive)
- inhibition [2]: 25% (inactive)
- inhibition [3]: -2% (inactive)
- growth inhibition [4]: 94% (active)
- outcome [6]: inactive
- outcome [7]: inactive
- outcome [8]: inactive
- outcome [9]: inactive

Structure (SMILES): Clc1ccc2c(NN=Cc3cccnc3)ccnc2c1
- growth inhibition [1]: 86% (active)
- inhibition [2]: -9% (inactive)
- inhibition [3]: 3% (inactive)
- growth inhibition [4]: 100% (active)
- outcome [6]: inactive
- outcome [7]: inactive
- outcome [8]: inactive
- outcome [9]: inactive

Structure (SMILES): COc1cc(C(F)(F)F)c2cc(CNCCCNc3nc4ccccc4[nH]3)[nH]c2c1
- growth inhibition [1]: 0% (inactive)
- inhibition [2]: 60% (active)
- inhibition [3]: -6% (inactive)
- growth inhibition [4]: 101% (active)
- outcome [6]: inactive
- outcome [7]: inactive
- outcome [8]: inactive
- outcome [9]: inactive

Structure (SMILES): CCCn1c(Sc2ccc(C#N)c([N+](=O)[O-])c2)nnc1-c1cc(OC)cc(OC)c1
- growth inhibition [1]: 79% (active)
- inhibition [2]: 24% (inactive)
- inhibition [3]: 6% (inactive)
- growth inhibition [4]: 98% (active)
- outcome [6]: inactive
- outcome [7]: inactive
- outcome [8]: inactive
- outcome [9]: inactive

Structure (SMILES): C=C[C@H]1CN2CC[C@H]1C[C@H]2[C@H](O)c1ccnc2ccc(OC)cc12
- growth inhibition [1]: 99% (active) and 22% (inactive) and 79% (active)
- inhibition [2]: 13% (inactive) and -12% (inactive) and -6% (inactive)
- inhibition [3]: -4% (inactive) and -7% (inactive)
- growth inhibition [4]: 100% (active) and 97% (active) and 99% (active)
- parasite load remaining [5]: 49.1% (inactive)
- viability [5]: 193%
- outcome [6]: inactive
- outcome [7]: inactive
- outcome [8]: inactive
- outcome [9]: inactive
- outcome [11]: inactive
- outcome [13]: inactive
- outcome [14]: inactive
- outcome [15]: inactive
- outcome [16]: inactive
- outcome [17]: inactive
- outcome [18]: inactive
- outcome [19]: inactive
- fold change [20, 25]: 0.942 (inactive)
- fold change [20, 26]: 0.791
- cell count [20, 27]: 9260
- cell count [20, 28]: 9830
- z-score [21, 29]: -0.0548 (inactive)
- z-score [21, 30]: 1.17
- remaining NAD [23]: 10 nM (inactive)
- luciferase signal [24]: 140 AU (inactive)
- z-score [22]: -0.735 (inactive)
